HT1080 IDH1KD tx = qHTS for induction of synthetic lethality in tumor cells producing 2HG: qHTS for the HT-1080-IDH1KD cell line | HT-1080 IDH1 knockdown viability, ATP luminescence, 48 h | AID 686971, 2013 | Potency, µM (top dose mostly 46.1 µM), for the others: at the top dose activity, negative = toxicity, actives largely listed as cytotoxic | 2% of 360,000 active;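 note: potency is the fitted concentration of half-maximal effect; 0% = DMSO wells and -100% = cell-free medium wells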
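HT-1080-IDH1KD cells (IDH1 knocked down), 750/well in RPMI with 5% FBS, treated with compound 48 h at 37 degrees C. Viability by CellTiter-Glo luminescence, normalised to DMSO and no-cell wells; concentration-response curves classed.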
IL1B secr inh = qHTS for Inhibitors of Inflammasome Signaling: IL-1-beta AlphaLISA Primary Screen; 4.7% of 360,000 active; THP-1 LPS/ATP IL-1B secretion, AlphaLISA, 16 h; active compounds read low; activity change, % at 57.5 µM; AID 743279, 2014; in the data active = activity change below about -50%; inconclusive = mostly about -30% to -49%
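THP-1 cells pretreated 1 hr with compounds (up to 57.5 uM final), then stimulated with LPS (250 ng/mL final) plus ATP (1.25 mM final); secreted IL-1B measured by AlphaLISA after 16 hr, decreased signal indicating inhibition.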
DT40 TDP1 CPT = qHTS for Inhibitors of human tyrosyl-DNA phosphodiesterase 1 (TDP1): qHTS in cells in presence of CPT. 12% of 420,000 active. Potency, µM (doses to about 46.2 µM), for inactives: at the top dose activity change, negative = growth inhibition, most hits filed as inhibitors. AID 686979, 2013. chicken DT40 Tdp1-/-;hTDP1 cells + 20 nM CPT, ATP luminescence, 48 h; note: potency is the fitted concentration of half-maximal effect; nearly all actives have a fitted effect of over 55% in size
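Chicken DT40 Tdp1-/- cells stably complemented with human TDP1 were seeded at 400 cells/well in medium containing 20 nM camptothecin, exposed to pin-transferred compounds, and grown at 37 °C for at least 48 hr. Viability was read as ATP luminescence.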
HT1080-NT tox = qHTS for induction of synthetic lethality in tumor cells producing 2HG: qHTS for the HT-1080-NT fibrosarcoma cell line | HT-1080-NT fibrosarcoma viability, CellTiter-Glo ATP luminescence, 48 h | Potency, µM (titrated, usually from 46.1 µM), for inactives: top-dose activity, negative = less viability, usual class: cytotoxic | 1.6% of 360,000 active | AID 686970, 2013;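 note: NT is the 2HG producing partner of a matched IDH1 knockdown line; potency is the fitted concentration of half-maximal effect; 0% = DMSO-treated cells and -100% = media-only wells without cells; nearly all actives have a fitted effect of over 55% in size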
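Read-out is CellTiter-Glo luminescence after 10 minutes at room temperature, following 48 hours' compound treatment of HT-1080-NT cells (750 cells/well, RPMI, 5% FBS, 37 degrees C).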
DT40 TDP1 no CPT = qHTS for Inhibitors of human tyrosyl-DNA phosphodiesterase 1 (TDP1): qHTS in cells in absence of CPT | DT40 Tdp1-/- hTDP1 cells, no CPT, ATP luminescence, 48 h | Potency, µM (highest dose often 46.2 µM), inactives show top-dose activity change, negative = growth inhibition, hits mostly inhibitors | 15% of 420,000 active; note: potency is the fitted concentration of half-maximal effect; nearly all actives have a fitted effect of over 55% in size
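Seeded 400 DT40-hTDP1 cells/well (vehicle DMSO, no 20 nM CPT); pinned compounds; ≥48 hr at 37 °C; CellTiter-Glo luminescence as viability measure.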
The depositor's hits bear a star; i = inactive; ? = inconclusive; / = no result shown; [ ] = remark or other dose. A selection: hits, their analogues and other compounds. The true share with any hit is near 19%. Unless noted, calls come from the whole dose curve; as a rule, active = well fitted curve in the direction sought with a large enough effect; inconclusive = small, poorly fitted or top-dose-only effect, or another doubt; inactive = no such curve, though single readings can be large; an effect the other way counts as inactive or inconclusive. Unless noted, % is set by controls: 0 for no effect and ±100 for the full control effect.

SMILES | HT1080 IDH1KD tx | IL1B secr inh | DT40 TDP1 CPT | HT1080-NT tox | DT40 TDP1 no CPT
CCN(CC(=O)Nc1ccccc1OC)C(=O)c1ccc2[nH]c3c(c2c1)CC(C)CC3 (stereo not drawn) | ? | -6 | 18µM* | ? | ?
COc1ccccc1OC(C)C(=O)NCC1(N2CCOCC2)CCCCC1 (stereo not drawn) | / | / | 23µM* | / | 18µM*
CC(C)CN1CCN=C1Nc1ccccc1 | 17% | 10 | -10% | 13% | -12%
CCn1c2ccccc2c2cc(/C=N/n3cn[nH]c3=S)ccc21 | 0% | -12 | ? | -1% | ?
O=C(c1ccoc1)N1CCC2(CC1)Oc1ccc(F)cc1C(=O)C21CC(c2ccc(Cl)cc2)=NO1 (stereo not drawn) | -11% | -56* | ? | -1% | ?
CN(C)Cc1ccccc1-c1cncnc1Nc1ccncc1 | / | / | -6% | / | -17%
O=C(CCN1C(=O)/C(=C/c2ccccc2)SC1=S)Nc1cccnc1 | 11% | -7 | -5% | 3% | ?
CCc1ccc(N(CC)C(=O)Cn2cnc3sc(C)c(S(=O)(=O)N4CCN(c5ncccn5)CC4)c3c2=O)cc1 | / | / | 5% | / | 5%
Cc1[nH]c2ccccc2c1/C=C/c1nc2ccccc2c(=O)n1CCO | -24% | -84* | 6.5µM* | ? | 4.6µM*
Cn1c(=O)c2cc(NC(=O)NCc3ccc(Cl)cc3Cl)ccc2n1Cc1ccc(F)cc1 | ? | 0 | ? | -29% | ?
Cc1nc(NC(=O)c2cc3c(s2)CCCCC3)sc1C(=O)N(C)C | -28% | -53* | ? | ? | ?
COc1cc(NC(=O)N2CCc3c(sc4c3CCCC4)C2c2ccccc2)cc(OC)c1OC (stereo not drawn) | / | / | 10µM* | / | 21µM*
Cc1ccccc1NC(=O)C1CCCN1S(=O)(=O)c1ccccc1C(F)(F)F (stereo not drawn) | -7% | 7 | ? | -3% | ?
COCc1ccc(C(=O)N2CCCC(N3CCN(c4ccccc4C)CC3)C2)s1 (stereo not drawn) | -1% | -15 | 15µM* | -6% | ?
CSCCC(NC(=O)c1ccccc1Br)C(=O)N1CCN(C/C=C/c2ccccc2)CC1 (stereo not drawn) | ? | -12 | 2.6µM* | -7% | ?
CCCCC[C@@H](C)N1C[C@@H](COCc2ccccc2)Oc2cc(N3CC[C@H](N(C)C)C3)ccc2S1(=O)=O | ? | -73* | ? | 21µM* | 18µM*
O=C(C(=O)N1CCN(c2ccccc2)CC1)c1ccncc1 | 0% | 7 | 4% | 7% | -15%
CC(C)C[C@H](N)C(=O)N[C@H](C(=O)N[C@H](C(=O)N[C@@H](Cc1ccc(O)cc1)C(=O)N1CCC[C@H]1C(=O)N[C@@H](Cc1c[nH]c2ccccc12)C(=O)N[C@H](C(=O)N[C@@H](CCC(N)=O)C(=O)N[C@@H](CCCN=C(N)N)C(=O)O)[C@@H](C)O)C(C)C)C(C)C | / | / | -28%[4.12 µM] | / | -17%[4.12 µM]
COc1cc(OC)cc(C(=O)N2CCN(Cc3ccc4c(c3)OCO4)CC2)c1 | -1% | / | -12% | -1% | 2%
COc1ccccc1OC(C)C(=O)Nc1cccc(-c2nc3ccccc3s2)c1 (stereo not drawn) | / | / | 21µM* | / | 12µM*
C/C(=N\NC(=O)COc1ccccc1-c1ccccc1)c1cccnc1 | -11% | 19 | ? | -13% | 21µM*
Cc1nn(-c2ccccc2)nc1C(=O)Nc1cccc(C(=O)NC2CC2)c1 | 5% | 9 | ? | 6% | 15µM*
O=C(O)c1ccc(CNCc2ccccc2Cl)s1 | / | / | -4% | / | 1%
CCOc1cc(/C=C(\C#N)c2[nH]nc(N)c2C#N)ccc1O | -23% | -65* | ? | -18% | 10µM*
OCCCc1nc2ccccc2[nH]1 | -11% | -2 | 4% | -13% | 0%
SMILES | HT1080 IDH1KD tx | IL1B secr inh | DT40 TDP1 CPT | HT1080-NT tox | DT40 TDP1 no CPT
COc1cccc(CC(NC(C)=O)C(=O)NC2CCN(S(=O)(=O)c3ccc(F)cc3)CC2)c1OC (stereo not drawn) | 1% | 20 | -1% | 17% | -4%
Nc1nc2c(ncn2[C@@H]2O[C@H](CNCc3ccccc3)[C@@H](O)[C@H]2O)c(=O)[nH]1 | -3% | 23 | 12% | 1% | ?
N#C/C(=C\N1CCOCC1)c1ccccc1 | 0% | -15 | -5% | 2% | -8%
O=C(NCCCN1CCN(c2ccc(F)cc2)CC1)Nc1ccc(Cl)cc1 | / | / | 21µM* | / | 18µM*
CC(=O)Nc1ccc(S(=O)(=O)NCCc2csc3nc(-c4cccc(C)c4)nn23)cc1 | / | / | ? | / | 21µM*
Cc1ccc(C2C3=C(CCCC3=O)N=C3c4ccccc4C(=O)C32)cc1 (stereo not drawn) | ? | -68* | -1% | -28% | ?
CCOC(=O)c1ccccc1NC(=S)N1CCCCC1 | 4% | 14 | ? | 0% | ?
C/C(N)=C(/C#N)C(=O)COC(=O)C1CCC(C(C)(C)C)CC1 (stereo not drawn) | ? | 8 | -15% | ? | ?
CCOC(=O)N1CCN(C(=O)C[C@@H]2C[C@@]3(C(=O)OCC)CCC=C3N(CCC3=CCCCC3)C2=O)CC1 | 14% | 0 | ? | 19% | ?
CCOC(=O)c1ccc(CN(Cc2ccc(C)cc2)S(=O)(=O)c2ccc(F)c(C(=O)Nc3ccc(C)c(F)c3)c2)cc1 | / | / | -6% | / | -17%
CNC(=O)c1ccc(C)c(NC(=O)C2=C(C)OCCS2)c1 | 11% | 0 | -2% | 8% | 12%
Cc1ccc(F)c([C@H]2[C@@H]3C=CCC[C@@]3(C)C(=O)N2Cc2ccccc2)c1 | -3% | 32 | ? | -4% | ?
O=C(CSc1ccccc1)Nc1cc(S(=O)(=O)N2CCOCC2)ccc1N1CCOCC1 | 5% | -13 | -4% | 0% | 0%
COCCSc1ccccc1C(=O)N1CCC(Cc2ccccc2)CC1 | -11% | -54* | ? | -10% | -27%
CN(C)c1ccc(-c2ccc([C@H]3[C@@H]4C=CCC[C@@]4(C)C(=O)N3Cc3ccccc3)c(F)c2)cc1 | ? | 0 | 23µM* | ? | 18µM*
COc1ccc(C(C)(O)c2nc(-c3ccc(F)cc3OC)cs2)cc1 (stereo not drawn) | ? | 46 | 8.2µM* | -29% | 10µM*
O=C(OCC(=O)N(Cc1ccccc1)Cc1ccccc1)c1ccccc1O | 3% | 26 | 18µM* | -3%[9.24 µM] | ?
Cc1ccc(-c2csc(NC(=O)CSc3nc4ccccc4[nH]3)n2)cc1 | -21% | -13 | 21µM* | 0% | 23µM*

Compound activity from PubChem BioAssay.
